IL-1B inflam inh: inhibitors of inflammasome signaling (IL-1 beta secretion); THP-1 LPS/ATP IL-1B secretion, AlphaLISA, 16 h; active compounds read low; activity change, % at 57.5 µM; 4.7% of 360,000 active; in the data active = activity change below about -50%; inconclusive = mostly about -30% to -49%
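Secreted IL-1B measured by AlphaLISA bead assay after 16 h compound exposure of THP-1 cells; compounds (final up to 57.5 uM) added 1 h before LPS (250 ng/mL) and ATP (1.25 mM) stimulation; lower signal means less secretion.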
HT1080-NT tox: kills 2HG-producing HT-1080-NT fibrosarcoma cells; Potency, µM (top dose mostly 46.1 µM), for inactives: at the top dose activity, negative = less viability, usual class: cytotoxic; 1.6% of 360,000 active; AID 686970; HT-1080-NT fibrosarcoma viability, CellTiter-Glo ATP luminescence, 48 h;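 note: NT is the 2HG producing partner of a matched IDH1 knockdown line; potency is the fitted concentration of half-maximal effect; 0% = DMSO-treated cells and -100% = media-only wells without cells; nearly all actives have a fitted effect of over 55% in size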
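HT-1080-NT; 750 cells/well; 5% FBS RPMI; 48 h compound, 37 degrees C; CellTiter-Glo luminescence; curve fitting and curve-class assignment.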
DT40 TDP1 CPT: growth inhibition of DT40 Tdp1-/-;hTDP1 cells with camptothecin (screen for TDP1 inhibitors) | chicken DT40 Tdp1-/-;hTDP1 cells + 20 nM CPT, ATP luminescence, 48 h | AID 686979 | Potency, µM (series often up to 46.2 µM), inactives show top-dose activity change, negative = growth inhibition, hits mostly inhibitors | 12% of 420,000 active; note: potency is the fitted concentration of half-maximal effect; nearly all actives have a fitted effect of over 55% in size
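Chicken DT40 Tdp1-/- cells complemented with human TDP1, 400 cells/well, exposed to compounds plus 20 nM camptothecin for at least 48 h at 37 C; viability read as ATP content by CellTiter-Glo luminescence.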
HT1080 IDH1KD tx: toxicity to HT-1080 IDH1 knockdown cells (counter line); 2% of 360,000 active; Potency, µM (titrated, usually from 46.1 µM), for the others: at the top dose activity, negative = toxicity, most hits filed as cytotoxic; AID 686971; HT-1080 IDH1 knockdown viability, ATP luminescence, 48 h;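 note: potency is the fitted concentration of half-maximal effect; 0% = DMSO wells and -100% = cell-free medium wells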
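CellTiter-Glo luminescence after 48 h compound exposure at 37 degrees C of IDH1-knockdown HT-1080 cells in 5% FBS RPMI. %Activity scaled between DMSO wells and cell-free media wells, with curves fitted and assigned curve classes.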
DT40 TDP1 no CPT: qHTS for Inhibitors of human tyrosyl-DNA phosphodiesterase 1 (TDP1): qHTS in cells in absence of CPT; DT40 Tdp1-/- hTDP1 cells, no CPT, ATP luminescence, 48 h; Potency, µM (top dose mostly 46.2 µM), for inactives: top-dose activity change, negative = growth inhibition, hits mostly inhibitors; 15% of 420,000 active; AID 686978, 2013; note: potency is the fitted concentration of half-maximal effect; nearly all actives have a fitted effect of over 55% in size
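Compound effects on proliferation are scored in DT40 Tdp1-/-;hTDP1 cells in the absence of CPT. ATP levels (CellTiter-Glo luminescence) are recorded after a ≥48 hr, 37 °C incubation.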
ALOX12 inh: inhibitors of human 12S-lipoxygenase ALOX12. purified 12hLO, xylenol orange hydroperoxide absorbance. Potency, µM (titrated, usually from 108 µM), inactives show at the highest dose activity change, negative = inhibition, usual class: inhibitors. 1.1% of 580,000 active. AID 1671190; note: potency is the fitted concentration of half-maximal effect
Target sequence (P18054 whole entry, looked up): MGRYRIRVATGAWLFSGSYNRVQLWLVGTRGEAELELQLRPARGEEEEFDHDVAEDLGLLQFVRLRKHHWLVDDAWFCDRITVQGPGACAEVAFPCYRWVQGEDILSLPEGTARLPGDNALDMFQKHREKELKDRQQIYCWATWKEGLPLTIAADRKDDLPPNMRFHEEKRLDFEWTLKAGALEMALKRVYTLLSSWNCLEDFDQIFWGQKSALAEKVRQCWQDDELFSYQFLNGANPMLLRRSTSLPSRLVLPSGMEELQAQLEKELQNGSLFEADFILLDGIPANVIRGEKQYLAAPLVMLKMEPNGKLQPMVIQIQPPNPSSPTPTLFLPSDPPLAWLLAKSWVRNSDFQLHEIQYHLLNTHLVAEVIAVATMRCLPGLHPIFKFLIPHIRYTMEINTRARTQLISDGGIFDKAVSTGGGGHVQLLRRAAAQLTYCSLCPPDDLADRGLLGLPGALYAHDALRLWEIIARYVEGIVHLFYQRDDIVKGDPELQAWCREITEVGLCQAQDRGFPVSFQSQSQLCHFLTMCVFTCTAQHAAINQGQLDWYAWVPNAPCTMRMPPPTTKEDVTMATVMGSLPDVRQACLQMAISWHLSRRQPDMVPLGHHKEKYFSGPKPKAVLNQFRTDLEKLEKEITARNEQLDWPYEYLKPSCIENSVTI
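Hydroperoxide product was detected by ferrous iron/xylenol orange as the 573 to 405 nm absorbance ratio. Arachidonic acid at 40 uM (final) was turned over for 30 min at room temperature by 150 nM human 12hLO, pH 7.0 Hepes buffer, after 15 min compound preincubation.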
Numbers without * were called inactive; u = inconclusive; x = no result shown; [ ] = dose if it differs, or a comment. The sample as a whole holds a higher share of hits than the screen did. Unless noted, calls come from the whole dose curve; as a rule, active = well fitted curve in the direction sought with a large enough effect; inconclusive = small, poorly fitted or top-dose-only effect, or another doubt; inactive = no such curve, though single readings can be large; an effect the other way counts as inactive or inconclusive. Unless noted, % is set by controls: 0 for no effect and ±100 for the full control effect.

SMILES	IL-1B inflam inh	HT1080-NT tox	DT40 TDP1 CPT	HT1080 IDH1KD tx	DT40 TDP1 no CPT	ALOX12 inh
CC(=O)c1ccc(NC(=O)N(C)CCc2noc(-c3ccc(C(=O)N4CCCCC4)cc3)n2)cc1	x	x	x	x	x	-13.7%
S=c1nc(NCCc2ccccc2Cl)c2ccccc2[nH]1	-5.7	u	-27.7%	u	25.9µM*	-3.0%
Cn1c(-c2ccccc2)cnc1NCc1cccc([N+](=O)[O-])c1	u	8.6%	u	7.4%	u	53.9%
COc1ccc(-c2cc(C(F)(F)F)nc(S(=O)(=O)CCCC(=O)Nc3cccc(O)c3)n2)cc1OC	-145.7*	18.4µM*	3.66µM*	11.6µM*	4.11µM*	-11.3%
CCN1C(=O)/C(=C\c2cccs2)C(C(=O)OC)=C1C	-27.9	-20.4%	0.5%	-9.3%[9.24 µM]	u	0.0%
Cc1ccc(Nc2cc(C(=O)NCc3cccs3)c3ccccc3n2)c(C)c1	x	x	u	x	-25.2%	u
COc1cc(NC(=O)c2noc3c2CCc2ccccc2-3)cc(OC)c1OC	x	x	7.31µM*	x	16.4µM*	-4.9%
COc1ccc(-c2nc3ccccn3c2NC2CCCCC2)cc1SC1CCCCC1	-74.6*	u	u	u	16.4µM*	u
Cc1nnnn1-c1cccc(C(=O)N2CCCC(O)(CN(C)C)CC2)c1 (stereo unspecified)	x	x	x	x	x	33.3%
COC(=O)CCCC1=CC2=C(c3ccccc3)C(=O)C(C)(OC(=O)C3CCCC3)C(=O)C2=CN1Cc1ccco1 (stereo unspecified)	-10.4	2.2%	-2.9%	2.6%	u	0.0%
N#Cc1c(N)oc(-c2ccc3c(c2)OCO3)c1-c1ccc2c(c1)OCO2	-61.0*	1.7%	0.0%	3.6%	-6.7%	u
COCCn1c(N2CCN(CCO)CC2)nc2c1c(=O)[nH]c(=O)n2C	x	x	x	x	x	-0.7%
CS(=O)(=O)c1ccc(OCC2(CNS(=O)(=O)c3ccc(Cl)cc3)C[C@@H](O)[C@@H](O)C2)cc1 (stereo partly specified)	x	x	x	x	x	79.4µM*
O=C(O)COc1ccccc1/C=N/NC(=O)c1cc(-c2ccccc2)nc2ccccc12	0.1	3.9%	-26.8%	1.3%	-27.9%	-82.8%
Cc1cccc2sc(N(Cc3cccnc3)C(=O)CCOc3ccccc3)nc12	x	x	u	x	u	-16.7%
CCOc1ccccc1CN1CCc2nc(N3CCN(c4ccccc4F)CC3)ncc2C1	x	x	16.4µM*	x	20.6µM*	u
CO/N=C/NC(=O)c1ccc([N+](=O)[O-])c(CS(=O)(=O)c2ccc(Cl)cc2)c1	0.0	13.6%	7.31µM*	19.3%	10.3µM*	0.0%
COc1ccc(CNC(=O)NCC2Cn3cccc3C(=O)N2Cc2ccccc2)cc1 (stereo unspecified)	x	x	x	x	x	-2.5%
CCSC1=NSC2=NC(=O)/C(=C\c3coc4ccccc4c3=O)C(=N)N12	0.0	6.4%	-0.1%	3.3%	u	44.7µM*
COc1ccccc1Oc1cn[nH]c1-c1ccc(O)cc1O	16.7	-11.8%	-24.9%	-9.1%	20.6µM*	-18.3%
CSc1nnc(Cn2c(=O)sc3ccccc32)n1-c1cccc(Cl)c1	-3.4	-0.5%[9.24 µM]	u	-4.3%	u	20.3%
CCCN(CC1CC1)C(=S)NC(=O)c1cc(Br)ccc1Cl	30.7	-8.9%	u	-20.3%	16.4µM*	u
O=C(/C=C/c1ccco1)NC(=S)Nc1nc(-c2ccc(Cl)cc2)cs1	-8.3	-1.5%	5.17µM*	-7.7%	4.61µM*	u
CN(Cc1ccc(-c2ccccc2)cc1)Cc1nccs1	x	x	x	x	x	37.5%[176 µM]
COc1cccc(Cn2c(-c3nonc3N)nc3ccccc32)c1	50.1	2.59µM*	2.91µM*	2.06µM*	2.91µM*	0.0%
Cc1ccc(NCC(=O)Nc2cccc(F)c2)cc1S(=O)(=O)N1CCCCCC1	-74.9*	u	u	u	16.4µM*	-4.6%
CCOc1cc(NS(=O)(=O)c2ccc(OC)cc2)c(OCC)cc1NC(=O)c1ccco1	-8.2	u	20.6µM*	u	23.1µM*	u
Cc1ccc(-n2cc(CN3CCC(CO)(Cc4ccccc4)CC3)cn2)cc1	x	x	x	x	x	-17.9%
Cc1cc(Br)cc2c(C(=O)Nc3c(C)n(C)n(-c4ccccc4)c3=O)cc(-c3cccs3)nc12	37.7	u	23.1µM*	-26.9%	16.4µM*	5.2%
CCN(CC)C(=O)CSc1ncnc2c1cnn2Cc1ccccc1	-2.7	2.9%	-28.1%	8.7%	11.6µM*	5.5%

Bioassay records: PubChem BioAssay, National Center for Advancing Translational Sciences (NCATS)
